{"source": "PubChem BioAssay (Tox21)", "note": "Results filed as inconclusive are left out. Entries that show only a call come without a potency. Unmarked numbers belong to inactive results. Active and inactive are the calls of the source. Calls come from the whole dose curve; as a rule, active = well fitted activation curve with a large enough effect in the repeat runs; inconclusive = weak or mixed curves; inactive = flat fitted curve, though single readings scatter. Where a SMILES comes first, the peptide text is derived from it. [ ]: non-standard residue; d: D form. pGlu = O=C1CC[C@@H](C(=O)O)N1", "data": [{"assay": "A CellTox Green Cytotoxicity Assay to monitor cytotoxicity in HepG2 cells - 40 hour (AID 1224879); note: nearly all actives have a fitted effect of over 40% in size", "conditions": "CellTox Green fluorescence; series mostly up to 76.8 µM", "outline": "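HepG2 cells were seeded together with the CellTox Green dye at 600 cells/well, left 5 h at 37 C/5% CO2, then given compounds in DMSO. Fluorescence from dye bound to dead-cell DNA was read repeatedly over 40 h of treatment at 37 C.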", "values": [{"smiles": "O=S(=O)(O)c1cc(O)c(O)c(S(=O)(=O)O)c1", "Potency": "inactive"}, {"smiles": "CCC1C(=O)OCC1Cc1cncn1C", "note": "(centres undefined)", "Potency": "inactive"}, {"smiles": "C[C@H]1[C@H](NC(=O)/C(=N/OC(C)(C)C(=O)O)c2csc(N)n2)C(=O)N1S(=O)(=O)O", "note": "(stereo in doubt)", "Potency": "inactive"}, {"smiles": "Nc1ccn([C@@H]2O[C@H](CO)[C@@H](O)C2O)c(=O)n1", "note": "(some centres undefined)", "Potency": "inactive"}, {"smiles": "CC1=NN(c2cc(S(=O)(=O)O)ccc2Cl)C(=O)C1N=Nc1ccccc1", "note": "(centres undefined)", "Potency": "inactive"}, {"smiles": "O=S(=O)(O)c1cccc(S(=O)(=O)O)c1", "Potency": "inactive"}, {"smiles": "CCN[C@H]1C[C@H](C)S(=O)(=O)c2sc(S(N)(=O)=O)cc21", "Potency": "inactive"}, {"smiles": "NCCCC(N)(C(=O)O)C(F)F", "note": "(centres undefined)", "Potency": "inactive"}, {"smiles": "CCC(C(=O)NC(=O)NC(C)=O)c1ccccc1", "note": "(centres undefined)", "Potency": "inactive"}, {"smiles": "CC1=CC(=O)[C@H]2C[C@@H]1C2(C)C", "Potency": "inactive"}, {"smiles": "CN(C)C(=O)Oc1cccc([N+](C)(C)C)c1", "Potency": "inactive"}, {"smiles": "COC(=O)C1=C(C)NC(C)=C(C(=O)OC(C)C)C1c1cccc2nonc12", "note": "(centres undefined)", "Potency": "inactive"}, {"smiles": "CCCCCCCCCCCCCCC(=O)O", "Potency": "inactive"}, {"smiles": "CN1CCC(=C2c3ccccc3CCc3cccnc32)CC1", "Potency": "inactive"}, {"smiles": "CCOc1ccccc1OCC", "Potency": "inactive"}, {"smiles": "CCCc1ncc(C[n+]2ccccc2C)c(N)n1", "Potency": "inactive"}, {"smiles": "CCOC(=O)c1cnc2c(cnn2CC)c1NN=C(C)C", "Potency": "inactive"}, {"smiles": "CC(C(=O)O)c1cccc(Oc2ccccc2)c1", "note": "(centres undefined)", "Potency": "inactive"}, {"smiles": "CCNC(=O)[C@@H]1CCCN1C(=O)[C@H](CCCN=C(N)N)NC(=O)[C@H](CC(C)C)NC(=O)CNC(=O)[C@H](Cc1ccc(O)cc1)NC(=O)[C@H](CO)NC(=O)[C@H](Cc1c[nH]c2ccccc12)NC(=O)[C@H](Cc1cnc[nH]1)NC(=O)[C@@H]1CCC(=O)N1", "note": "([pGlu]HWSYGLRP-NHEt)", "Potency": "inactive"}, {"smiles": "C[N+]1(C)[C@@H]2CC(OC(=O)[C@H](CO)c3ccccc3)C[C@H]1[C@@H]1O[C@@H]12", "note": "(some centres undefined)", "Potency": "inactive"}, {"smiles": "CC[N+](C)(CC)CCOC(=O)C1c2ccccc2Oc2ccccc21", "Potency": "inactive"}, {"smiles": "C[C@H]1C[C@H]2[C@@H]3CCC4=CC(=O)C=C[C@]4(C)[C@H]3C(=O)C[C@]2(C)[C@@]1(O)C(=O)CO", "Potency": "inactive"}, {"smiles": "CCC(C)(CN(C)C)OC(=O)c1ccccc1", "note": "(centres undefined)", "Potency": "inactive"}, {"smiles": "CN1CCN(c2cc3c(nn2)Oc2ccccc2N3C)CC1", "cytotoxicity increase": "-1.51% [at 15.8 µM]"}, {"smiles": "OCCCCCO", "Potency": "inactive"}, {"smiles": "CCN[C@@H]1C[C@H](N)[C@@H](OC2OC(CN)=CCC2N)[C@H](O)[C@H]1O[C@H]1OC[C@](C)(O)[C@H](NC)[C@H]1O", "note": "(some centres undefined)", "cytotoxicity increase": "-8.46% [at 0.29 µM]"}, {"smiles": "C[N+](C)(C)CCCCCCCCCC[N+](C)(C)C", "Potency": "inactive"}, {"smiles": "Nc1c2c(nc3c1CCC3)CCCC2", "Potency": "inactive"}, {"smiles": "CCOCC(C)O", "note": "(centres undefined)", "Potency": "inactive"}, {"smiles": "CC[N+](CC)(CC)CCOc1cccc(OCC[N+](CC)(CC)CC)c1OCC[N+](CC)(CC)CC", "Potency": "inactive"}, {"smiles": "CCCCN1C=CN(C)C1", "cytotoxicity increase": "-22.4% [at 15.8 µM]"}, {"smiles": "COc1cc(-c2ccc(=O)[nH]n2)ccc1OC(F)F", "Potency": "inactive"}, {"smiles": "C=CCCC(=O)O", "Potency": "inactive"}, {"smiles": "CC(C#N)(CCC(=O)O)N=NC(C)(C#N)CCC(=O)O", "note": "(centres undefined)", "Potency": "inactive"}]}]}
